Sampled rows, rich in hits. Any-hit rate of the full collection: about 6.5%.
Vaccinia mCherry: qHTS for Stage-Specific Inhibitors of Vaccinia Orthopoxvirus: mCherry Reporter Primary qHTS | Vaccinia virus mCherry reporter infection, fluorescence | Potency, µM (doses to about 36.5 µM), for the others: top-dose activity change, negative = inhibition, hits mostly inhibitors | hit rate 0.63% among 310,000 | AID 720579, 2013; calls by dose curve; tested in A549 cells; further: potency means the concentration at half of the fitted maximal effect; nearly all actives have a fitted effect of over 35% in size
HCMV inh: qHTS Assay for inhibitors of the human cytomegalovirus (HCMV) | HFF cells, HCMV-luciferase reporter, 72 h; active compounds read low | activity change, negative = inhibition, % at 57.5 µM | hit rate 4.5% among 410,000; in the data active means activity change below about -60%; inconclusive means no clear call, values can overlap the other calls; inactive means above about -39%
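Luciferase read-out from HCMV-luciferase-infected HFFs (MOI 1 PFU/cell) 72 h post infection at 37C; compounds added after 16 h cell attachment; activity normalized between buffer-only basal and Salinomycin (10uM) inhibitor controls.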
Vaccinia Venus: qHTS for Stage-Specific Inhibitors of Vaccinia Orthopoxvirus: Venus Reporter Primary qHTS. Vaccinia virus Venus reporter expression, fluorescence. Potency, µM (top dose mostly 36.5 µM), for the others: top-dose activity change, negative = inhibition, actives largely listed as inhibitors. hit rate 0.46% among 330,000. AID 720580, 2013; calls by dose curve; tested in A549 cells; further: potency means the concentration at half of the fitted maximal effect; nearly all actives have a fitted effect of over 30% in size
MARV entry inh: qHTS for inhibitors of binding or entry into cells for Marburg Virus; Potency, µM (doses to about 37.8 µM), for inactives: at the top dose activity change, negative = inhibition, hits mostly inhibitors; Marburg virus pseudotyped entry inhibition, cell reporter; hit rate 1.8% among 300,000; AID 540276, 2011; calls by dose curve; tested in HEK293 cells; further: potency means the concentration at half of the fitted maximal effect
FMDV antiviral: High Throughput Screening for Foot and Mouth Disease Virus Antivirals; hit rate 1.2% among 410,000; Potency, µM (series often up to 57.9 µM), for inactives: top-dose activity change, negative = inhibition, usual class: inhibitors; FMDV antiviral cell-based qHTS; calls by dose curve; tested in HEK293T cells; further: read-out not given here; potency means the concentration at half of the fitted maximal effect; nearly all actives have a fitted effect of over 45% in size
LASV entry inh: qHTS for Inhibitors of binding or entry into cells for Lassa Virus; AID 540256, 2011; Lassa virus pseudotype entry inhibition, cell reporter; Potency, µM (highest dose often 37.9 µM), for the others: top-dose activity change, negative = inhibition, most hits filed as inhibitors; hit rate 1.2% among 300,000; calls by dose curve; tested in HEK293 cells; further: potency means the concentration at half of the fitted maximal effect; nearly all actives have a fitted effect of over 50% in size
Active calls of the source: *; i = inactive; ? = inconclusive; . = no result given; ! = not confirmed by another sample; [ ] = remark or other dose. On the % scale 0 is the no-effect control and ±100 the full control effect.

SMILES	Vaccinia mCherry	HCMV inh	Vaccinia Venus	MARV entry inh	FMDV antiviral	LASV entry inh
O=C(/C=C/c1ccc(O)cc1)c1ccc(NC2=C(N3CCCCC3)C(=O)c3ccccc3C2=O)cc1	1.4µM*	-99*	?	?	?	?
Cc1ccccc1COn1nnc2ccc(S(=O)(=O)N3CCOCC3)cc21	4.5µM*	-19	7.9µM*	-4%	?	-19%[46.1 µM]
CCOC(=O)c1c(NC(=O)C(C)Sc2cn(CCNC(=O)c3ccc(OC)c(OC)c3)c3ccccc23)sc2c1CCC2 (stereo not drawn)	?	-108*	-22%	?	-18%	2%[46.1 µM]
COc1ccc(Cn2nnnc2C(c2ccccc2Cl)N2CCN(C)CC2)cc1 (stereo not drawn)	.	-63*	-26%	0%	-20%	7%
CC(=O)c1ccccc1NC(C(=O)NCc1ccccc1)C(C)C (stereo not drawn)	.	-18	.	.	.	.
O=C(CSc1nc2scc(-c3ccco3)c2c(=O)n1-c1ccccc1)N1CCOCC1	.	-35	.	?	-21%	4.1µM*
c1ccc2oc(-c3[nH]ncc3CN3CCSCC3)cc2c1	-12%	-30	-13%	?	-19%	-16%[46.1 µM]
CCC(=O)NC(c1ccc(OC)c(OC)c1)c1cc(Cl)c2cccnc2c1O (stereo not drawn)	11µM*	-110*	?	?	-16%	?
CC(=O)c1ccc(NC(=O)C(C)OC(=O)C2CCN(c3ccc(C(F)(F)F)cn3)CC2)cc1 (stereo not drawn)	-2%	8	0%	-2%	?	-3%
CCN(CC)c1ccc(-c2sc(Nc3ccccc3)n[n+]2-c2ccc(F)cc2)cc1	i	-4	?	.	?	.
Cc1ccc2c(c1)/C(=C/c1ccccc1F)C(=O)N2	-14%	4	-29%	.	-14%	.
COC(=O)c1cc(C)sc1NC(=O)CSc1ncccn1	.	2	.	.	-23%	.
CCOc1ccc(/C=N/NC(=O)c2cc3c(OC)cccc3[nH]2)cc1	?	-63*	?	?	-8%	?
NS(=O)(=O)c1ccc(CCNC(=S)Nc2ccc(F)cc2)cc1	-21%	-61*	-9%	-8%[46.1 µM]	-7%	2%[46.1 µM]
Nc1nc(=O)n(C2CC(O)C(CO)O2)cc1F (stereo not drawn)	?	-97*	?	?	8%	?
COc1ccc(C(=O)c2cc([N+](=O)[O-])ccc2N2CCOCC2)cc1	?	-99*	?	?	-12%	?
Oc1ccc(C[C@H]2CNC(=S)N2CC2CCCN2C[C@H](Cc2ccccc2)N2C[C@H](Cc3ccc(O)cc3)N(CC3CCCCC3)C2=S)cc1 (stereo partly drawn)	-21%	-85*	-26%	.	-20%	.
COc1ccccc1N1CCN(CC(O)COc2cccc3ccccc23)CC1 (stereo not drawn)	-13%	17	-14%	?	-17%	21µM*!
O=C(c1ccc(F)cc1)c1ccc(N2CCCCC2)cc1	.	25	.	.	45%	.
CN(C)CC/C=C1\c2ccc(F)cc2Sc2cc(F)c(Cl)cc21	.	-108*	.	.	?	.
CCCCCC(=O)Nc1ccc(-c2csc(C)n2)cc1	i	59	-9%	-2%	23%	15%
CO[C@H]1[C@H](NC(=O)c2cccs2)c2ccccc2C12CCN(Cc1cccn1-c1cccnc1)CC2	-9%	.	-4%	.	-8%	.
COc1ccc(OC)c(NC(=O)c2nc(S(=O)(=O)Cc3ccccc3)ncc2Cl)c1	-1%	-99*	-8%	?	7.1µM*	?
Cc1sc2ncnc(NCC3COc4ccccc4O3)c2c1C (stereo not drawn)	-9%	-79*	-23%	-27%	?	-30%
COc1ccccc1N1CCN(C(=O)CN(CCc2ccccc2)S(C)(=O)=O)CC1	-8%	?	-19%	?	.	?
SMILES	Vaccinia mCherry	HCMV inh	Vaccinia Venus	MARV entry inh	FMDV antiviral	LASV entry inh
Cc1ccc(OCCN2CCN(C(=O)CCC(=O)Nc3nnc(C(C)C)s3)CC2)cc1	.	-84*	?	?	?	?
O=C(c1csnn1)N1CCC2(CC1)CCN(c1ccncc1)CC2	.	.	.	.	-3%	.
CCCCn1c(N)c(N(CC(C)C)C(=O)C2=NN(c3ccccc3)C(=O)CC2)c(=O)[nH]c1=O	-8%	-3	-6%	17%	-4%	3%
CC(C)Oc1ccc(CNC(=O)CCCn2c(=O)c3cccn3c3cccnc32)cc1	-17%	-68*	-12%	.	-1%	9%[46.1 µM]
CC1CCN(C2=C(NS(=O)(=O)c3ccccc3)C(=O)c3ccccc3C2=O)CC1	?	-24	-13%	?	-16%	-30%
Cc1ccc(OCC(=O)Nc2ccccc2F)cc1C	-5%	9	-8%	-23%[46.1 µM]	37%	?
COC(=O)CCCC1=CC2=C(c3ccccc3)C(=O)C(C)(OC(=O)C3CCCC3)C(=O)C2=CN1C1CC1 (stereo not drawn)	-5%	-61*	-8%	.	-10%	.
Cc1ccc(-n2cnc3cc(NCc4cccs4)ccc32)cc1	.	0	.	?	6%	?
CC(=N)C1=C(O)CC(c2ccccc2)CC1=O (stereo not drawn)	20%	-99*	-8%	0%[46.1 µM]	2%	12%
COc1ccc2ccccc2c1CN1CCCC(n2cc(C(=O)N3CCCC3)nn2)C1 (stereo not drawn)	-4%	.	-1%	.	12%	.
CCCC(=O)N1CCN(c2ccc(NC(=O)c3ccc([N+](=O)[O-])o3)cc2)CC1	10µM*	-96*	10µM*	?	-20%	?
Cc1cccc(N2CN=c3s/c(=C/c4ccncc4)c(=O)n3C2)c1	.	.	.	-1%	.	.
CCOc1ccc(CCNC(=O)CCCn2nc(C)c3c(C)n(-c4ccccc4)nc3c2=O)cc1	.	?	.	.	-15%	.
Oc1ccccc1N=Nc1nc(-c2ccccc2)c(-c2ccccc2)[nH]1	?	-107*	?	1µM*	28µM*	1.4µM*
CCc1nc(SCC(=O)Nc2ccccc2Cl)n[nH]1	7%	-37	-4%	20%[46.1 µM]	-9%	30%
O=C(CN1C(=O)NC(c2ccc(F)cc2)C1=O)NC1CCCCC1 (stereo not drawn)	-15%	.	-11%	12%	-21%	8%
COc1cccc(OC)c1C(=O)Nc1sc2c(c1C(N)=O)CCN(Cc1ccccc1)C2	i	-7	-11%	.	?	.
COc1ccc(C2CC3(CC(C)(C)NC(SC)=N3)Oc3cc(O)cc(C)c32)cc1 (stereo not drawn)	?	-76*	-24%	10µM*	-25%	18µM*
Cc1ccc(N2C(=O)CS/C2=N\C(=S)Nc2ccccc2)cc1	-13%	11	-14%	-12%	-10%	?
CCCS(=O)(=O)c1c(S(=O)(=O)CCC)c2cc(CC)ccn2c1C(=O)c1ccc(OC)cc1	i	-30	-9%	16%[46.1 µM]	-17%	-16%[46.1 µM]
CC(C)(C)c1csc(NC(=O)CCS(=O)(=O)c2ccc(F)cc2)n1	7.1µM*	-24	7.9µM*	.	?	.
